This note sets out measurements from PubChem BioAssay.

As a reminder, the inhibition is the change of the read-out against control, counted positive when it falls.

Active and inactive are the calls of the source. Unless noted, no stated cut-off is given here; in the data, active means inhibition above about 30%; inactive means the rest.

The first experiment deals with Nuclear receptor coactivator 3 (Homo sapiens) (UniProt Q9Y6Q9). In words: SRC3 coactivator transcriptional activity inhibitors, confirmation, cell-based, luminescence, quadruplicate (AID 588792;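 active means mean inhibition over 43.08%, the solvent-only control mean plus 3 SD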;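 further: 0% = DMSO treated cells and 100% = gossypol at 36 µM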). The note with it: HEK293 GAL4-SRC3 luciferase reporter, at 3.6 µM, stronger effect = higher value. For orientation: In a reporter assay the amount or activity of a reporter protein is the signal.
Sequence of Nuclear receptor coactivator 3 (Homo sapiens) (Q9Y6Q9 whole entry, looked up, the tested form may be a part): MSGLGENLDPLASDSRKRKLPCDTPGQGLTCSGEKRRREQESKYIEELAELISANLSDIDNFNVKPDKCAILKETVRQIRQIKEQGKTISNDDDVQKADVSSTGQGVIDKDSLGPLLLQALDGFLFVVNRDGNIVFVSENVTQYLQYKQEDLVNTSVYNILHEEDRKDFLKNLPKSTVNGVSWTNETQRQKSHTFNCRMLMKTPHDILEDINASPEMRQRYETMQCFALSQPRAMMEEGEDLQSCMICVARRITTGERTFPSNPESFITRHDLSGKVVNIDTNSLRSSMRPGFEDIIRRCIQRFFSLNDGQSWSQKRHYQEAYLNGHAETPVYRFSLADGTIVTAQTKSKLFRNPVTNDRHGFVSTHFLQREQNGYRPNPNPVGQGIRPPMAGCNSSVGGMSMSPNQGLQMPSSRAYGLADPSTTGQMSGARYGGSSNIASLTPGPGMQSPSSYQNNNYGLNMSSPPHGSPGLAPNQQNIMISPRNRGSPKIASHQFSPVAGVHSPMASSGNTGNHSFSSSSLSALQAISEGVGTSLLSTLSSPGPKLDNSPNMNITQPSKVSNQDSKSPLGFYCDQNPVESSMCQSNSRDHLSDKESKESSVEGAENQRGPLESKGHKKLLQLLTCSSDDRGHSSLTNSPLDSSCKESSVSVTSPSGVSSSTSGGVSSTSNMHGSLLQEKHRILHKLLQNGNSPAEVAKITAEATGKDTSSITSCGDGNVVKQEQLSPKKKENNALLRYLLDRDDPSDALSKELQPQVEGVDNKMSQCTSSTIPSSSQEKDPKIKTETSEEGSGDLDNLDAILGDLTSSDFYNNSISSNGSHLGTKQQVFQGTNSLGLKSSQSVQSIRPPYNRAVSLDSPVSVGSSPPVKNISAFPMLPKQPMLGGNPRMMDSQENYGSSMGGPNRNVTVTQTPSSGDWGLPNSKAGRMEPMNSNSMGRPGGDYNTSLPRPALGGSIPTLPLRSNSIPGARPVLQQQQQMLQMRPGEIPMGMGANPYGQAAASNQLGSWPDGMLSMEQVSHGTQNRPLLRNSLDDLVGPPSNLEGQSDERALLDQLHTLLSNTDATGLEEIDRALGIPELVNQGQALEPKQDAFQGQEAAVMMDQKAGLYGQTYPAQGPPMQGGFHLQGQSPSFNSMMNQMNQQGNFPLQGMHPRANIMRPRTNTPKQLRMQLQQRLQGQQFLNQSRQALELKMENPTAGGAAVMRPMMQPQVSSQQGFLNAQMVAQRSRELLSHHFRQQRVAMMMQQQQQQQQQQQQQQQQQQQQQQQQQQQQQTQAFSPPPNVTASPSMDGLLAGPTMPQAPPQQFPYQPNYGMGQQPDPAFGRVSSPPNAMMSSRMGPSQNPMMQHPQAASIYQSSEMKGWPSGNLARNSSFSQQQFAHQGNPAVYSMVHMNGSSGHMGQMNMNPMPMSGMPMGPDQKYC
With `COc1ccc(-n2c(=S)[nH]c3cc(C(=O)Nc4ccc(F)cc4)ccc3c2=O)c(OC)c1`, the inhibition was 19.7% (inactive).

For `CC1CCc2c(sc(NC(=O)c3cccs3)c2C(=O)O)C1` (stereo not given), the inhibition is 33.8% (inactive).

With `Cc1nc2ccc(NC(=O)c3ccc(Cl)c(S(=O)(=O)N(C)c4ccccc4)c3)cc2s1`, the inhibition is 19.2% (inactive).

With `CCCCNc1nc2c(c(=O)n(C)c(=O)n2C)n1Cc1cccc(OC)c1`, the inhibition was 11.7% (inactive).

In the case of `O=C(Nc1cccnc1)c1ccc(C(=O)Nc2cccnc2)cc1`, the inhibition was 32.2% (inactive).

`CN(Cc1ccccc1)c1ncnc(N)c1[N+](=O)[O-]`: the inhibition is 41.4% (inactive).

As to `CCn1ccnc1CN(C)Cc1cn[nH]c1-c1ccc(OC)c(F)c1`, the inhibition was 36.8% (inactive).

For `CCCCC(=O)NC(c1ccc(C(C)C)cc1)c1ccc2cccnc2c1O` (stereo not given), the inhibition was 62% (active).

With `CCCCCCCCCCCCCCCC[n+]1cccc2ccccc21`, the inhibition was 44.9% (active).

`O=C1CC(c2ccc3c(c2)OCO3)Sc2nc3ccccc3n21` (stereo not given): the inhibition is -6.28% (inactive).

With `O=c1[nH]cc(F)c(=O)[nH]1`, the inhibition is 14.7% (inactive).

For `CC[n+]1ccccc1/C=C/c1ccc(N(C)C)cc1`, the inhibition is 15.6% (inactive).

As for `CC(=O)N1CCN(c2ncnc3ccccc23)CC1`, the inhibition was 29.2% (inactive).

As to `Cc1cc(=O)[nH]c(Nc2cccc(C(F)(F)F)c2)n1`, the inhibition is 38.8% (inactive).

`COc1cccc(CNc2ncnc3ccc(-c4c(C)noc4C)cc23)c1`: the inhibition was 36.6% (inactive).

For `O=C(N/N=C/c1cc(Br)ccc1O)c1ccncc1`, the inhibition is 23.8% (inactive).

Consider `COc1ccc(-c2c[n+]3c(n2-c2ccccc2)CCCCC3)cc1`, for which the inhibition was 43.4% (active).

Regarding `O=C(NCc1ccco1)c1ccc2c(c1)N(Cc1ccccc1)CCS2`, the inhibition was 4.13% (inactive).

In the case of `CCN(CC)S(=O)(=O)c1ccc(/C=C/C(=O)Nc2ccc(Br)cc2F)cc1`, the inhibition was 21.2% (inactive).

On to `COc1cc(/C=C2\SC(N)=NC2=O)cc(OC)c1`, for which the inhibition was 20.4% (inactive).

In the case of `CC(C)c1ccc(/C=N/Nc2ccc(C(=O)O)cc2)cc1`, the inhibition was -6.28% (inactive).

Regarding `CC(=O)c1c(C)oc2ccc(N(C(C)=O)S(=O)(=O)c3cccc4cccnc34)cc12`, the inhibition is 15.2% (inactive).

As for `Cn1c(/C=C/c2ccc(Cl)cc2Cl)c([N+](=O)[O-])c(=O)n(C)c1=O`, the inhibition is 62.2% (active).

Consider `COc1ccc2[nH]c3c(c2c1)CCNC3=O`, for which the inhibition was 53.2% (active).

Regarding `CC(=O)NC(C)c1cc(Cl)c2cccnc2c1O` (stereo not given), the inhibition was 20.2% (inactive).

Consider `Cn1c(=O)c2c(nc(NCc3ccco3)n2C/C=C/c2ccccc2)n(C)c1=O`, for which the inhibition is 36.4% (inactive).

Consider `Cc1nc(N)nc(N)c1-c1ccc(Cl)c(Cl)c1`, for which the inhibition is 58.5% (active).

With `COc1ccc(-c2cn[nH]c2-c2ccc(OC)cc2)cc1`, the inhibition was 59.5% (active).

For `COc1cccc(-c2nnc3sc(C4CCCCC4)nn23)c1`, the inhibition was 64.5% (active).

Take `OCCNc1c2ccccc2nc2ccccc12`: the inhibition is 4.16% (inactive).

Turning to `O=C(N/N=C/c1ccc(O)cc1O)/C(=C/c1ccccc1)CCO`, the inhibition is 22.1% (inactive).

`CCCCN(CCCC)c1ncnc2nc[nH]c12`: the inhibition was 43.2% (active).

For `COc1cccc(/C=N/NC(=O)c2cc(-c3cccn3C)n[nH]2)c1O`, the inhibition was 41.2% (inactive).

In the case of `COc1cccc(CN(C)C(=O)c2ccc(OCC(=O)Nc3cccc(C(F)(F)F)c3)c(OC)c2)c1`, the inhibition is 14.8% (inactive).

Consider `Cc1[nH]ccc2cc3nc4ccccc4c3cc12`, for which the inhibition was 13.9% (inactive).

With `C[n+]1c2n(c3ccccc31)N=C(c1ccc(Br)cc1)CS2`, the inhibition was 15.5% (inactive).

As for `O=C(N/N=C/c1cc(Cl)cc(Cl)c1O)c1ccncc1`, the inhibition was 26.5% (inactive).

Consider `C[n+]1c2n(c3ccccc31)N=C(c1ccccc1)CS2`, for which the inhibition is 4.94% (inactive).

With `COc1cc(Cl)cc(/C=N\NC(=O)c2ccc3c(c2)OCO3)c1O`, the inhibition is 24.7% (inactive).

As for `O=C(NC1CCCCCCC1)C1c2ccccc2C(=O)N1Cc1cccs1` (stereo not given), the inhibition was 5.02% (inactive).

The subject of a further experiment is transactivating tegument protein VP16 (Human herpesvirus 1), Gal4-VP16 luciferase reporter. In words: VP16 transactivation inhibitors, counter-screen for SRC3 inhibitor project, cell-based, luminescence, high throughput (AID 588794). Particulars: mammalian cells, VP16-driven luciferase reporter luminescence; at 3.6 µM; stronger effect = higher value. Background: The purpose of a counterscreen is to sort out artefacts and off-target activity.
Take `COc1ccc(-n2c(=S)[nH]c3cc(C(=O)Nc4ccc(F)cc4)ccc3c2=O)c(OC)c1`: the inhibition is 40.8% (active).

For `CC1CCc2c(sc(NC(=O)c3cccs3)c2C(=O)O)C1` (stereo not given), the inhibition was 60.6% (active).

Take `Cc1nc2ccc(NC(=O)c3ccc(Cl)c(S(=O)(=O)N(C)c4ccccc4)c3)cc2s1`: the inhibition was 35.7% (active).

Regarding `CCCCNc1nc2c(c(=O)n(C)c(=O)n2C)n1Cc1cccc(OC)c1`, the inhibition is 25.3% (inactive).

Take `O=C(Nc1cccnc1)c1ccc(C(=O)Nc2cccnc2)cc1`: the inhibition was 19.1% (inactive).

For `CN(Cc1ccccc1)c1ncnc(N)c1[N+](=O)[O-]`, the inhibition is 34.3% (active).

For the compound `CCn1ccnc1CN(C)Cc1cn[nH]c1-c1ccc(OC)c(F)c1`, the inhibition was 26.1% (inactive).

Take `CCCCC(=O)NC(c1ccc(C(C)C)cc1)c1ccc2cccnc2c1O` (stereo not given): the inhibition is 61.1% (active).

Consider `CCCCCCCCCCCCCCCC[n+]1cccc2ccccc21`, for which the inhibition was 69.2% (active).

`O=C1CC(c2ccc3c(c2)OCO3)Sc2nc3ccccc3n21` (stereo not given): the inhibition was -34.8% (inactive).

Regarding `O=c1[nH]cc(F)c(=O)[nH]1`, the inhibition was 31% (active).

`CC[n+]1ccccc1/C=C/c1ccc(N(C)C)cc1`: the inhibition was 47.5% (active).

Turning to `CC(=O)N1CCN(c2ncnc3ccccc23)CC1`, the inhibition was 26.3% (inactive).

On to `Cc1cc(=O)[nH]c(Nc2cccc(C(F)(F)F)c2)n1`, for which the inhibition was 34.2% (active).

With `COc1cccc(CNc2ncnc3ccc(-c4c(C)noc4C)cc23)c1`, the inhibition is 1.06% (inactive).

`O=C(N/N=C/c1cc(Br)ccc1O)c1ccncc1`: the inhibition is 34.2% (active).

In the case of `COc1ccc(-c2c[n+]3c(n2-c2ccccc2)CCCCC3)cc1`, the inhibition was 39.6% (active).

On to `O=C(NCc1ccco1)c1ccc2c(c1)N(Cc1ccccc1)CCS2`, for which the inhibition is 6.64% (inactive).

In the case of `CCN(CC)S(=O)(=O)c1ccc(/C=C/C(=O)Nc2ccc(Br)cc2F)cc1`, the inhibition is 40.3% (active).

With `COc1cc(/C=C2\SC(N)=NC2=O)cc(OC)c1`, the inhibition is 27.3% (inactive).

Consider `CC(C)c1ccc(/C=N/Nc2ccc(C(=O)O)cc2)cc1`, for which the inhibition was -26.7% (inactive).

Turning to `CC(=O)c1c(C)oc2ccc(N(C(C)=O)S(=O)(=O)c3cccc4cccnc34)cc12`, the inhibition is 21.9% (inactive).

In the case of `Cn1c(/C=C/c2ccc(Cl)cc2Cl)c([N+](=O)[O-])c(=O)n(C)c1=O`, the inhibition was 51.5% (active).

As for `COc1ccc2[nH]c3c(c2c1)CCNC3=O`, the inhibition is 42.7% (active).

`CC(=O)NC(C)c1cc(Cl)c2cccnc2c1O` (stereo not given): the inhibition was 2.75% (inactive).

On to `Cn1c(=O)c2c(nc(NCc3ccco3)n2C/C=C/c2ccccc2)n(C)c1=O`, for which the inhibition is 44% (active).

As for `Cc1nc(N)nc(N)c1-c1ccc(Cl)c(Cl)c1`, the inhibition was 24.5% (inactive).

Turning to `COc1ccc(-c2cn[nH]c2-c2ccc(OC)cc2)cc1`, the inhibition was 34.7% (active).

As to `COc1cccc(-c2nnc3sc(C4CCCCC4)nn23)c1`, the inhibition is 29.1% (inactive).

On to `OCCNc1c2ccccc2nc2ccccc12`, for which the inhibition was 40.4% (active).

As for `O=C(N/N=C/c1ccc(O)cc1O)/C(=C/c1ccccc1)CCO`, the inhibition is 20.7% (inactive).

Consider `CCCCN(CCCC)c1ncnc2nc[nH]c12`, for which the inhibition is 30.1% (active).

Turning to `COc1cccc(/C=N/NC(=O)c2cc(-c3cccn3C)n[nH]2)c1O`, the inhibition was 35.7% (active).

Turning to `COc1cccc(CN(C)C(=O)c2ccc(OCC(=O)Nc3cccc(C(F)(F)F)c3)c(OC)c2)c1`, the inhibition is 34% (active).

As to `Cc1[nH]ccc2cc3nc4ccccc4c3cc12`, the inhibition is 36.2% (active).

In the case of `C[n+]1c2n(c3ccccc31)N=C(c1ccc(Br)cc1)CS2`, the inhibition was 24.7% (inactive).

Turning to `O=C(N/N=C/c1cc(Cl)cc(Cl)c1O)c1ccncc1`, the inhibition is 40.9% (active).

As for `C[n+]1c2n(c3ccccc31)N=C(c1ccccc1)CS2`, the inhibition is 37.2% (active).

With `COc1cc(Cl)cc(/C=N\NC(=O)c2ccc3c(c2)OCO3)c1O`, the inhibition was 33.3% (active).

In the case of `O=C(NC1CCCCCCC1)C1c2ccccc2C(=O)N1Cc1cccs1` (stereo not given), the inhibition was 14.6% (inactive).
